The list is not random: actives were taken first. Their share in the collection is about 2.8%.
D3 antag – D3 dopamine receptor (human) antagonism | max response, negative = inhibition, % | P35462 | 360,000 compounds, 2.5% hits | D3R cells, DiscoveRx beta-arrestin luminescence, antagonist mode; active compounds read low | AID 652054; in the data active means max response below about -50%; inconclusive means no clear call, values can overlap the other calls
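Cells plated overnight at 1500 cells/well, then exposed to library compounds with dopamine controls for 90 minutes at 37 degrees C. DiscoveRx reagent added for 30–60 minutes at room temperature; luminescence read, quantitative HTS format.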
DRD3 agonist – D3 dopamine receptor (human) agonism. D3R DiscoveRx beta-arrestin cells, luminescence, 90 min. max activation, %. P35462. 410,000 compounds, 0.58% hits; in the data active means max activation above about 30%
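Agonist mode: compounds and dopamine controls were applied to plated cells for 90 min at 37 degrees C after an overnight attachment at 1500 cells/well. Luminescent read-out followed 30 - 60 minutes at room temperature with DiscoveRx detection reagent.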
CBFb RUNX1 block – inhibitors of human CBF-beta and RUNX1 interaction; Potency, µM (titrated, usually from 59.8 µM), most hits filed as inhibitors; AID 1477; AlphaScreen CBFb-His/RUNX1-biotin binding, biochemical; 230,000 tested, under 10 active; Q01196+Q13951
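Interaction loss through any mechanism counts as activity. Pre-formed complex of His-CBF-beta and biotin-RUNX1 (30 nM apiece) is incubated with compound 15 min, then with 50 ng nickel and 50 ng streptavidin beads for 90 min before AlphaScreen detection.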
MBNL1 CUG block – inhibitors of human MBNL1 binding to CUG repeat RNA | Q9NR56 | TR-FRET MBNL1-His/biotin-(CUG)12 binding, 665/545 ratio | Potency, µM (doses to about 57.5 µM), most hits filed as inhibitors | 280,000 compounds, 0.036% hits; active means well fitted inhibition curve with a large enough effect in the signal ratio, with a control signal flat, not every such curve was filed as active; inconclusive means small, poorly fitted or top-dose-only effect, or effect the other way, or a change in a side signal; inactive means no such curve, though single readings can be large or run the other way; the % refers to the signal ratio
Target sequence (Q9NR56 whole entry, looked up): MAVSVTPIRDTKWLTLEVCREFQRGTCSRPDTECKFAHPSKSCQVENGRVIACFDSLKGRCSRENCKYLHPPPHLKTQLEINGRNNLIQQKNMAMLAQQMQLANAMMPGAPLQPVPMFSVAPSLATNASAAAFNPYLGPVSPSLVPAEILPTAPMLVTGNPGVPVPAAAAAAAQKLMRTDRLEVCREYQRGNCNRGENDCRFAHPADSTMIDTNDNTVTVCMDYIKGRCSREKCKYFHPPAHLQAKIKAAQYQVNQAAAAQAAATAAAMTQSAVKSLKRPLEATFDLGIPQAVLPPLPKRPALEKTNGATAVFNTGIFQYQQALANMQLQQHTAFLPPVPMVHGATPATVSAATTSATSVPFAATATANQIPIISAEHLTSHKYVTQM
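Inhibition of protein-RNA binding appears as loss of TR-FRET between terbium anti-His antibody on MBNL1-His and streptavidin-XL665 on biotin-(CUG)12. Activity is normalized to buffer-only and uninhibited-complex controls.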
Integrin act MD – activators of alpha7 integrin expression for muscular dystrophy. alpha7betagal myoblasts, beta-gal FDG fluorescence, 48 h. 350,000 compounds, 0.064% hits. Potency, µM (doses to about 38.3 µM), actives largely listed as activators. AID 624291; further: nearly all actives have a fitted effect of over 60% in size
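Alpha7betagal+/- myoblasts (passage 13) were plated 16-24 hr, then exposed to compounds (1:260 dilution of DMSO stock) for 48 hours at 37C. After MPER lysis, β-galactosidase reporter activity was read as FDG fluorescence (ex 480/em 540) after 30 minutes.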
PTHR1 ag – activates the human parathyroid hormone receptor PTHR1; Q03431; 410,000 compounds, 0.075% hits; Potency, µM (highest dose often 115 µM), hits mostly activators; AID 743266; HEK293 GP2 PTHR1 cells, GloSensor cAMP luminescence, 1 h; further: nearly all actives have a fitted effect of over 55% in size
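HEK-293-derived GP2 cells expressing PTHR1 and a GloSensor cAMP reporter, 3,000/well, plated overnight, given luciferin plus IBMX (each 0.5 mM as added) for 1 h at 37 °C, then compound for 1 h at 37 °C. Luminescence was read after 15 min at room temperature.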
A number is an active result; . = inactive; ? = inconclusive; / = no result shown; ! = not confirmed by another sample; [ ] = another dose, or the depositor's remark. Unless noted, the call rests on the fitted dose curve; in most records, active means well fitted curve in the direction sought with a large enough effect; inconclusive means small, poorly fitted or top-dose-only effect, or another doubt; inactive means no such curve, though single readings can be large; an effect the other way counts as inactive or inconclusive.

SMILES	D3 antag	DRD3 agonist	CBFb RUNX1 block	MBNL1 CUG block	Integrin act MD	PTHR1 ag
CCN(CC)CCN(Cc1cc2cc(C)c(C)cc2[nH]c1=O)C(=S)NCc1ccco1	-72	.	.	.	.	.
c1ccc(COc2ccc(OCCCN3CCCCC3)cc2)cc1	-79.9	.	.	.	.	.
Cc1nn(-c2cccc(Cl)c2)c2nc(-c3ccco3)cc(C(=O)O)c12	.	.	.	.	.	.
Cc1ccsc1C1C(C#N)=C(N)Oc2n[nH]c(C)c21 (stereo not drawn)	.	.	.	.	.	.
COC(=O)COc1ccc2c(=O)c(-c3ccccc3OC)coc2c1	.	.	.	.	.	.
COc1cccc2c1OCC(CN1CCN(Cc3ccccc3)C(CCO)C1)=C2 (stereo not drawn)	-94	.	.	.	.	.
COc1ccccc1C(=O)N1CCC(N2CCN(c3ccccc3OC)CC2)CC1	-64.8	.	.	.	.	.
COc1cc2c(cc1NC(=O)c1cc(-c3ccncc3)nc3ccccc13)oc1ccccc12	.	.	.	.	.	.
O=[N+]([O-])c1ccc(-n2cnc3ccccc32)c([N+](=O)[O-])c1	.	.	.	?	.	.
Cc1ccccc1CNC(=O)c1ccc2nc(C(C)C)oc2c1	/	.	/	/	/	.
CCN(c1ccccc1)S(=O)(=O)c1ccc(OC)c(NC(=O)Cc2ccccc2OC)c1	.	.	/	/	.	.
Cc1ccc(C)c(OCCCCN2CCCCC2)c1	-67	.	/	.	.	.
O=C(/C=C/c1ccncc1)c1ccc2c(c1)OCCO2	-54.0	.	.	.	.	.
CC(C)NC(=O)COc1coc(CN2CCN(c3cccc(Cl)c3)CC2)cc1=O	.	.	/	.	.	.
O=c1[nH]c(CN2CCN(C/C=C/c3ccccc3)CC2)nc2cc(Cl)ccc12	-53.1	.	.	.	.	.
Cc1cccc(NC(=O)Cn2cnc3sc(C)c(S(=O)(=O)N4CCC(C)CC4)c3c2=O)n1	.	35	.	.	.	.
OC(COc1c(F)cc(Br)cc1F)CN1CCc2ccccc2C1 (stereo not drawn)	-111	.	/	.	.	.
O=C(NC1CCCC1)C1c2ccccc2OCC(=O)N1Cc1ccccn1 (stereo not drawn)	-58	.	/	/	/	.
O=C(C[C@@H]1C=C[C@H](NC(=O)Cc2ccccn2)[C@@H](CO)O1)NCCc1ccccc1	.	.	/	/	/	.
COC(=O)CCCNC(=O)c1ccc2[nH]c(C)c(C)c2c1	.	.	.	/	.	.
CC1CCN(CCCNC(=O)c2coc3nc4ccccc4nc23)CC1	-78	.	.	.	.	.
CN1CCN(S(=O)(=O)c2cccc(C(=O)Nc3nc(-c4ccccc4)cs3)c2)CC1	?	.	.	.	.	.
Cc1cccc(C(C(=O)NC2CCCC2)N(C(=O)c2csnn2)C2CC2)c1 (stereo not drawn)	.	.	/	.	.	.
COC1=C(N)C(=O)c2nc(C)ccc2C1=O	.	.	/	/	.	.
Cc1ccc(Cl)cc1N1CCN(CC(=O)Nc2ccc(CN3CCCCC3)cc2)CC1	-65	.	.	.	.	.
SMILES	D3 antag	DRD3 agonist	CBFb RUNX1 block	MBNL1 CUG block	Integrin act MD	PTHR1 ag
Clc1ccc(SCCN2CCNCC2)cc1	.	.	.	.	.	.
Cc1coc2c(C)c3oc(=O)c(CCC(=O)NCCCn4ccnc4)c(C)c3cc12	-69.3	.	/	.	.	.
C=CC[C@@H](CC(=O)N[C@H](CO)Cc1ccccc1)C(=O)N[C@@H](COC(=O)[C@@H](CC=C)CC(=O)OC(C)(C)C)Cc1ccccc1	.	.	/	/	.	.
Cc1ccc(C(C)C)c(OCCNC(=O)c2cncc(Br)c2)c1	-52	.	.	.	.	.
COc1ccc(C)cc1NC(=O)NCCC1=CCCCC1	-72	.	.	.	.	.
O=C(Nc1ccc2ccccc2c1)N1CCCN(CCOc2ccccc2)CC1	-77.8	.	.	.	?	.
OC(CNCc1cccnc1)COc1ccc2ccccc2c1 (stereo not drawn)	.	.	/	.	.	.
CC(C)C[C@@H]1CN(CCCC[C@H]2CNC(=O)C(=O)N2CCC2CCCCC2)C(=O)C(=O)N1Cc1ccccc1	.	.	/	/	/	.
Cn1c(CSc2nc3ccccc3s2)n[nH]c1=S	-64.7	.	.	.	.	.
CC(CN1CCOCC1)OC(=O)c1ccccc1 (stereo not drawn)	.	.	.	/	.	.
O=C(O)c1ccccc1[O-].O=C(O)c1ccccc1[O-].[Zn+2]	/	.	/	/	/	/
COC(=O)COc1ccc2occ(C(C)=O)c2c1	-105	.	.	.	.	.
S=C(Nc1ccc(Cl)cc1)NC1CCN(Cc2ccccc2)CC1	-60	.	.	.	.	.
O=C(OCCN1CCCCC1)c1cc2ccccc2o1	-65.9	.	.	.	.	.
COc1ccc(CN2CCN(Cc3ccccc3)C(CCO)C2)cc1OC (stereo not drawn)	-72	.	.	.	.	.
CCC1(c2ccc(Cl)cc2)NC(=O)N(Cc2ccc(C(=O)OC)cc2)C1=O (stereo not drawn)	.	.	.	.	.	.
COc1ccccc1OCCCN1CCC(C(O)(c2ccccc2)c2ccccc2)CC1	-85	.	/	/	/	.
Cc1ccc(Cc2c(-c3ccc(F)cc3)nc3cc(C)ccn23)cc1	-68	.	/	/	.	.
O=C(c1cc2ccccc2oc1=O)N1CCN(Cc2ccc3c(c2)OCO3)CC1	.	.	.	.	.	.

Bioassay records (PubChem BioAssay)
